Compound activity: PubChem BioAssay, Sanford-Burnham Center for Chemical Genomics
Sampled rows, rich in hits. Any-hit rate of the full collection: about 4%.
HIF-2a inh: HIF-2a inhibition | 786-0 RCC cells HIF-2a reporter, luciferase luminescence, overnight | inhibition, % at 18.8 µM | 360,000 compounds, 0.72% hits | AID 624352;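 active = inhibition of the luminescence signal of 40% or more relative to plate controls, in a single-dose primary screen at 18.75 µM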
TROY NFkB inh: blocks TROY-dependent signaling in reporter cells | 360,000 compounds, 0.98% hits | inhibition, % at 10 µM | Q293 LMP1-TROYcd NF-kB luciferase reporter, 4 h;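 active = compounds whose plate-normalised and pattern-corrected inhibition of the luciferase reporter signal at the single screening dose is 50% or more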
Peg3 prom inh: reduces Peg3 promoter-driven luciferase expression in HeLa. inhibition, % at 20 µM. 360,000 compounds, 1.7% hits. HeLa PEG-Prom luciferase reporter, luminescence, overnight. AID 588405;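 active = inhibition of at least 50% at 20 µM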
TWEAK-Fn14 inh: inhibitors of TWEAK-Fn14 interaction signaling | TWEAK-stimulated Fn14 reporter cells, luciferase luminescence, 8 h | inhibition, % at 10 µM | 360,000 compounds, 2% hits | AID 1159606; in the data active = inhibition above about 50%
CF NFkB inh: blocks PAF-induced NF-kB reporter in cystic fibrosis cells; KKLEB NF-kB-GFP reporter, GFP fluorescence overnight; inhibition, % at 5 µM; 360,000 compounds, 0.86% hits; AID 588850;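 active = at least 50% inhibition at 5 µM, scaled per plate between neutral and stimulator controls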;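 note: PAF is a Pseudomonas aeruginosa culture filtrate used as stimulus; plate controls were PAF-stimulated DMSO wells for no effect and unstimulated DMSO wells for full effect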
KKLEB tox: reduces viability of KKLEB cystic fibrosis airway cells; KKLEB CF airway cells viability, ATPlite luminescence, overnight; stronger effect = lower value; cells stimulated with P. aeruginosa culture filtrate; activity change (cytotoxicity), % at 5 µM; 360,000 compounds, 0.36% hits; AID 602141;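 active = corrected activity change at or below -50% at 5 µM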
Mdm2 MdmX conf: Mdm2/MdmX (human) interaction inhibition, confirmed | 740 compounds, 99% hits | SaOS-2 split-luciferase Mdm2/MdmX complementation, luminescence | inhibition, % at 8 µM | shares compounds with HIF-2a inh;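 active = mean inhibition of the luminescence signal across two replicates at or above 26 percent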
HIF-2a conf: HIF-2a inhibition, single concentration confirmation. shares compounds with HIF-2a inh. 786-0 RCC cells, HIF-2a luciferase reporter luminescence, overnight. inhibition, % at 18.8 µM. 1,800 compounds, 56% hits. AID 651580;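 active = mean inhibition across four replicates of at least 40 percent at the single tested concentration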
HIF-1a counter: counter-screen for HIF-2a inhibitors: HIF-1a inhibition in MiaPaCa-2 cells | shares compounds with HIF-2a inh | MiaPaCa-2 HIF-1a luciferase reporter, desferoxamine, overnight | inhibition, % at 18.8 µM | 1,800 compounds, 72% hits;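 active = mean inhibition of the reporter signal across four replicates at the single tested dose of 50% or more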
An asterisk follows results filed as active; · = not tested or not shown.

SMILES	HIF-2a inh	TROY NFkB inh	Peg3 prom inh	TWEAK-Fn14 inh	CF NFkB inh	KKLEB tox	HIF-2a conf	HIF-1a counter	others
COc1ccc(-c2noc(CNS(=O)(=O)c3ccc(NC(C)=O)cc3)n2)cc1	-10.8	-9.3	-11.5	7.0	-13.5	-7.2	·	·
Cc1c(C)c2ccc(OCc3ccc(C(=O)O)o3)c(C)c2oc1=O	49.9*	-61.6	-41.1	48.9	11.2	-4.0	5.2	-38.4
CCC(C)(C)c1ccc(OCCCC[n+]2ccccc2)c(C(C)(C)CC)c1	25.1	51.4*	92.8*	78.9*	62.5*	-50.4*	·	·	Mdm2 MdmX conf=103.0*
Cc1c(C(=O)Nc2ccc(-c3nnc4n3CCCCC4)cc2)oc2c1ccc1ccccc12	56.0*	23.2	41.9	44.2	-35.9	-9.8	-50.5	106.1*
Cc1cc(C)nc(Nc2nc(C(N)Cc3ccc(F)cc3)cs2)n1 (configuration not stated)	-6.1	0.7	-43.8	-36.6	-0.8	1.9	·	·
COc1ccc(-n2c(SCC(=O)Nc3ccc(NC(C)=O)cc3)nc3c([nH]c4ccccc43)c2=O)cc1OC	35.8	-24.5	8.7	8.1	-71.8	-6.4	·	·
Cn1cc([N+](=O)[O-])c(C(=O)Nc2ccn(C34CC5CC(CC(C5)C3)C4)n2)n1	49.3*	-27.3	7.0	-13.5	27.8	-2.1	60.1*	57.5*
Cn1nnnc1Sc1ncnc2scc(-c3ccc(Br)cc3)c12	93.5*	60.4*	102.8*	88.1*	86.0*	-92.1*	99.6*	105.8*	Mdm2 MdmX conf=103.2*
Cc1ccc(C(=O)C=CC=Cc2ccccc2)cc1	-195.4	39.1	-211.0	41.0	-17.8	1.7	·	·
COc1c(Br)cc(Br)cc1/C=N/NC(=O)c1ccncc1	8.8	-5.3	17.5	-1.2	-8.6	7.0	·	·
CCc1nnc(NC(=O)c2cccc(S(=O)(=O)N3CC(c4ccccc4)CC3=O)c2)s1 (configuration not stated)	13.7	-2.1	1.8	-10.8	-8.2	-14.0	·	·
CCCN(CC(=O)Nc1ccccc1Br)CC(=O)Nc1ccc(F)c(F)c1F	19.2	37.6	15.8	25.9	9.1	-6.7	·	·
NC(=O)/C(=N\O)c1ccccc1	1.8	6.9	-11.7	-22.0	-2.5	-2.5	·	·
COc1ccc(C(OCC(O)CNCCc2ccccc2)c2ccc(OC)cc2)cc1 (configuration not stated)	-3.7	-26.0	12.6	2.8	11.5	-16.9	·	·
CCc1noc(C)c1C(=O)Nc1nc(-c2ccc(NC(C)=O)cc2)cs1	-2.6	1.2	-18.4	3.4	-12.9	9.7	·	·
Cc1ccc(C(=O)Nc2ccc3ncccc3c2)cc1	42.5*	55.6*	21.0	94.3*	-9.9	-63.7*	50.8*	27.7
O=C(COC(=O)c1ccccc1O)NCc1ccccc1Cl	-6.0	-51.4	-32.3	-4.5	2.0	2.5	·	·
C=CS(=O)(=O)N(Cc1ccccc1Br)[C@H](CO)CC(C)C	41.1*	11.7	55.7*	38.1	24.8	-14.5	21.8	27.1
CCC1CCC2(CC1)NNC(=S)NN2	55.1*	29.4	17.5	18.7	22.2	11.2	68.5*	86.7*
O=C(O)CSc1ncnc2scc(-c3ccccc3)c12	13.7	22.2	-142.4	12.1	8.7	5.9	·	·
COc1ccc(NC(=O)/C(Cl)=C(/Cl)S(=O)(=O)Cc2ccccc2)cn1	94.0*	76.7*	100.1*	101.3*	83.5*	-52.6*	100.1*	106.2*
O=[N+]([O-])c1cc(S(=O)(=O)N2CCCC2)ccc1O	19.3	-19.1	0.0	-0.1	-11.3	4.1	·	·
CCCN(CC(=O)Nc1ccccc1C)C(=O)COc1c(C)cccc1C	-12.0	-17.8	1.7	8.8	4.0	-7.1	·	·
CCc1ccc(/C=C2/SC(=S)N(CCC(=O)NCCCN3CCOCC3)C2=O)cc1	-49.6	-14.1	-102.8	-17.3	-11.5	-0.5	·	·
CCOc1cc(NC(=O)CCl)c(OCC)cc1NC(=O)CCl	23.4	7.8	50.5*	43.7	17.5	-31.2	·	·	Mdm2 MdmX conf=103.0*
